Experimental data as given in PubChem BioAssay AID651681 (Broad Institute, 2012).
Activity calls are given as the source filed them.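 Rule for the calls: active = compound with fitted CDK2 half-maximal potency at or below twice its top tested dose; inconclusive = flat curve near 30 to 70% inhibition, or poor fit; inactive = the rest.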

Target: Cyclin-dependent kinase 2 (Homo sapiens) + Cyclin-A2 (Homo sapiens) (UniProt P20248+P24941)
Assay: CDK2/cyclin A inhibitors, off-target check, dose response, selectivity assay for Dyrk1A inhibitor project, biochemical, dry powder, set 3 (AID 651681)
Conditions: CDK2/cyclin A ADP-Glo luminescence, histone H1 peptide; series mostly up to 10 µM

Cyclin-dependent kinase 2 (Homo sapiens) + Cyclin-A2 (Homo sapiens), sequence (P20248 whole entry, looked up, one chain of several): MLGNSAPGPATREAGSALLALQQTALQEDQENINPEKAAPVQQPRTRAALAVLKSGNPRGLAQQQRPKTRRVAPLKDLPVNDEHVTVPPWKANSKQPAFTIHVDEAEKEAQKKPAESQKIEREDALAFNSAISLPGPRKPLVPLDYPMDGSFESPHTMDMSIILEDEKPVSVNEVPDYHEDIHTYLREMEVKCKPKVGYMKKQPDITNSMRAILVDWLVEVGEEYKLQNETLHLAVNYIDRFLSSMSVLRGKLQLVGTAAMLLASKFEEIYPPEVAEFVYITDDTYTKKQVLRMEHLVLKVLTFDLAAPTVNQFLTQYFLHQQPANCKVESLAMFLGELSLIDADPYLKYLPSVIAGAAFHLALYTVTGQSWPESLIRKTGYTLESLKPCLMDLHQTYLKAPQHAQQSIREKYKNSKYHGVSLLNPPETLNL

outcome, inactive:
COc1ccc(NC(=O)C2CCCN(S(=O)(=O)c3cccc4nonc34)C2)cc1 (configuration not stated)
COc1ccc(OC)c(C2=Nn3c(nnc3-c3ccccc3)SC2)c1
CC(C)n1cnc2cc(NCc3cccc4ccccc34)ccc21
CN(CC(=O)Nc1nc2ccc(Cl)cc2s1)S(=O)(=O)c1ccc(Cl)cc1
COc1ccc2nc(NC(=O)C3CCCN(S(=O)(=O)c4cccc5nsnc45)C3)sc2c1 (configuration not stated)
Cc1ccccc1S(=O)(=O)Cc1ccc(C(=O)NC(C)c2ccc3c(c2)OCCO3)o1 (configuration not stated)
CCOc1ccc2nc(NC(=O)C3CCCN(S(=O)(=O)c4cccc5cccnc45)C3)sc2c1 (configuration not stated)
Cc1csc(NC(=O)C2CCCN(S(=O)(=O)c3cccc4nonc34)C2)n1 (configuration not stated)
CN(CC(=O)Nc1nc2ccc(Cl)cc2s1)S(=O)(=O)c1ccc(C#N)cc1
Clc1ccc(CSc2nc(Nc3ccc4c(c3)OCO4)c3ccccc3n2)cc1
O=C(NCc1ccco1)c1sc2ccccc2c1Cl
COc1ccc(OC)c(CNC(=O)c2sc3ccccc3c2Cl)c1
CN(CC(=O)Nc1nc2ccccc2s1)S(=O)(=O)c1ccccc1
C=CCn1cnc2scc(-c3ccc(OC)cc3)c2c1=O
Cc1sc(NC(=O)CSCc2ccccc2)nc1-c1ccccc1
COc1ccc(C2=Nn3c(nnc3-c3cccnc3)SC2)cc1
Cc1ccc(S(=O)(=O)N(C)CC(=O)Nc2nc3ccccc3s2)cc1
Cc1cccc2sc(NC(=O)CN(C)S(=O)(=O)c3ccc(Cl)cc3)nc12
COc1ccc2nc(NC(=O)C3CCN(S(=O)(=O)c4cccnc4)CC3)sc2c1
CCCCN(c1nc2ccccc2s1)S(=O)(=O)c1ccc(Cl)cc1
COc1ccc(S(=O)(=O)N2CCCC(C(=O)Nc3nc4ccccc4s3)C2)cc1 (configuration not stated)
COc1ccc2c(Cl)c(C(=O)NCc3ccccc3)sc2c1
